Results filed as inconclusive are left out. Calls of active or inactive are those of the source. Calls come from the whole dose curve.
These compounds were tested against Peroxisome proliferator-activated receptor delta (Homo sapiens) (UniProt Q03181) (assay: qHTS assay to identify small molecule agonists of the peroxisome proliferator-activated receptor delta (PPARd) signaling pathway (AID 743212)). Conditions: HEK293H PPARd-UAS-bla, beta-lactamase FRET ratio, 17 h; series mostly up to 62.6 µM.
Peroxisome proliferator-activated receptor delta (Homo sapiens), sequence (Q03181 whole entry, looked up): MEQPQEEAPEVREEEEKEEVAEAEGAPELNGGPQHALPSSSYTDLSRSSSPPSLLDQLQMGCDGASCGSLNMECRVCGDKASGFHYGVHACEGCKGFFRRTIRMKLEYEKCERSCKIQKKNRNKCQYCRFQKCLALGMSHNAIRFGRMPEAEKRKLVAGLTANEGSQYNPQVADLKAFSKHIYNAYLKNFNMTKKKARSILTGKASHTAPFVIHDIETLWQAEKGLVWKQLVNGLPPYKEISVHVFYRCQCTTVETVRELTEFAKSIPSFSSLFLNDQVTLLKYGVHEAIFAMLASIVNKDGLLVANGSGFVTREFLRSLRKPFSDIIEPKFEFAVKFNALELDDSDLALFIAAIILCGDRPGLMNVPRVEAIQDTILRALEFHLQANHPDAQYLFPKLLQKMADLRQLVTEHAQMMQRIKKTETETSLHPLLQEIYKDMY
Excerpt: U.S. Tox21 Program National Center for Advancing Translational Sciences [NCATS] NIH Chemical Genomics Center [NCGC] U.S. Environmental Protection Agency [EPA] National Institutes of Environmental Health Sciences [NIEHS] National Toxicology Program [NTP] U.S. Food and Drug Administration [FDA] Tox21 Assay Overview: The peroxisome proliferator-activated receptors (PPARs) are lipid-activated transcription factors of the nuclear receptor superfamily with three distinct subtypes namely PPAR alpha, PPAR delta (PPARd) and PPAR gamma. All these subtypes heterodimerizes with Retinoid X receptor (RXR) and have different physiological functions. […] To identify the compounds that activate PPAR-delta signaling, GeneBLAzer PPAR delta UAS-bla HEK293H cell line (Invitrogen, Carlsbad, CA, USA) containing a beta-lactamase reporter gene under the control of an Upstream Activator Sequence (UAS) was used to screen the Tox21 compound library.
Tox21 Assay Protocol Summary: PPARd-bla cells were dispensed at 3000 cells/6uL/well in 1536-well black wall/clear bottom plates using a Multidrop Combi (Thermo Fisher Scientific, Waltham, MA) dispenser. After the assay plates were incubated at 37 C and 5% CO2 for 5 h, 23 nL of compounds dissolved in DMSO, positive controls or DMSO only was transferred to the assay plate by a Pintool station (Kalypsys, San Diego, CA). The assay plates were incubated at 37C for 17 h. After 1 uL of LiveBLAzerTM B/G FRET substrate was added using a Bioraptr Flying Reagent Dispenser (FRD) workstation (Beckman Coulter, Indianapolis, IN, USA), the plates were incubated at room temperature for 2 h, and fluorescence intensity was measured by an Envision plate reader (PerkinElmer, Shelton, CT).

Row | SMILES | outcome
1 | Oc1ccc(OCc2ccccc2)cc1 | inactive
2 | C=C(C)C(=O)OCCC[Si](OC)(OC)OC | inactive
3 | OCCOCCOCCOCCO | inactive
4 | CC1CC(OC(=O)c2ccccc2O)CC(C)(C)C1 (stereo not given) | inactive
5 | C=C(C)C(=O)OCC(CC)(COC(=O)C(=C)C)COC(=O)C(=C)C | inactive
6 | O=[N+]([O-])c1cc(N(CCO)CCO)ccc1NCCO | inactive
7 | NC(=O)/N=N/C(N)=O | inactive
8 | NCc1cccc(CN)c1 | inactive
9 | COC(=O)c1ccccc1O | inactive
10 | Cc1ccc(C(=O)O)o1 | inactive
11 | Cc1cc(=O)[nH]c(C(C)C)n1 | inactive
12 | Clc1cc(Cl)c(Cl)cc1Cl | inactive
13 | CC(C)(CO)COC(=O)C(C)(C)CO | inactive
14 | CNC[C@H](O)[C@@H](O)[C@H](O)[C@H](O)CO | inactive
15 | CCCCCC/C=C/CCCCCCCC(=O)O | inactive
16 | C=C(C)C(=O)OCCCCCC | inactive
17 | CCOC(=O)/C=C\C(=O)OCC | inactive
18 | Cc1cc(O)cc(C)c1Cl | inactive
19 | CC1=CC[C@H]2C[C@@H]1C2(C)C | inactive
20 | O=C(O)c1cc(-c2ccccc2)nc2ccccc12 | inactive

Row | SMILES | outcome
21 | CCCCCCCCCCC=CC1CC(=O)OC1=O (stereo not given) | inactive
22 | O=Nc1ccc(O)cc1 | inactive
23 | O=C(c1cc(O)c(O)c(O)c1)c1ccc(O)c(O)c1O | inactive
24 | OC1CCCC1 | inactive
25 | C=C1C2CCC(C2)C1(C)C (stereo not given) | inactive
26 | NCCNCCNCCNCCN | inactive
27 | CCCCOCCOCCOC(=O)CCCCC(=O)OCCOCCOCCCC | inactive
28 | COC(=O)Nc1nc2ccc(Sc3ccccc3)cc2[nH]1 | inactive
29 | CN(C)c1cccc(O)c1 | inactive
30 | Clc1ccc(Cl)c(Cl)c1Cl | inactive
31 | CN(C)c1ccc(C(=N)c2ccc(N(C)C)cc2)cc1 | inactive
32 | CCOC(=O)C1OC1c1ccccc1 (stereo not given) | inactive
33 | Nc1nc2ncc(CNc3ccc(C(=O)N[C@@H](CCC(=O)O)C(=O)O)cc3)nc2c(=O)[nH]1 | inactive
34 | CC(C)Cc1ccccc1 | inactive
35 | O=C(Cl)c1c(Cl)c(Cl)c(C(=O)Cl)c(Cl)c1Cl | inactive
36 | CCC(C)C=O (stereo not given) | inactive
37 | O=S(=O)(O)c1cc(S(=O)(=O)O)c2c(N=Nc3ccccc3)c(O)ccc2c1 | inactive
38 | O=C1O[C@H](CO)[C@@H](O)[C@H](O)[C@H]1O | inactive
39 | O=[N+]([O-])c1cccc(Cl)c1 | inactive
40 | ClC1=C(Cl)C(Cl)(Cl)C(Cl)=C1Cl | inactive
